Test results published in publication doi:10.1101/2023.07.10.548322.

target: alpha-synuclein (aSyn) WT (human, UniProt P37840 1-140); assay: RNA Bind-n-Seq; conditions: ssRNA

| Sequence | binding signal [enrichment score] |
| --- | --- |
| GGGGGUGGUGUU | 49.1 |
| GGGGUGGUGUUG | 46.4 |
| UAGGGGUUGUGG | 43.8 |
| GUGCGGGGGGGC | 43.8 |
| GGGGGGGGGGUG | 49.1 |
| GUGGGGGGGCAU | 43.8 |
| UGGGUGGGAAGG | 43.8 |
| GCGGGAGGGCGG | 49.1 |
| AGUGGGGGGGAG | 43.8 |
| UGGGGGUGGAUG | 43.8 |
| UGGGGGGAGAAG | 41.1 |
| AAGGGGCGGAGG | 54.6 |
| GGGGUGAGGUGU | 41.1 |
| GGGAAGGUUGUG | 43.8 |
| GAGGUUGGCGGG | 43.8 |
| GGGGGGAUUGGG | 57.4 |
| GGAGGAGGCGGU | 41.1 |

| Sequence | binding signal [enrichment score] |
| --- | --- |
| UGGGGGAUGAGG | 46.4 |
| GUGGAGAGGUGG | 54.6 |
| GGCGAAGGGAGG | 49.1 |
| GGUAGGCUGUGG | 49.1 |
| AUGGGAGUGGGG | 43.8 |
| GUGUGGGGGCAG | 43.8 |
| GGGGGAUGUGGU | 46.4 |
| GUGGGGAAGGGU | 49.1 |
| UGGCGGGGUGGA | 46.4 |
| CGUGGGAGGGGG | 43.8 |
| GGGUGGGCGGGG | 96 |
| GAGUGGGUGGGA | 43.8 |
| UGGGUGGGUGGG | 46.4 |
| CGGAGGUGGGUG | 41.1 |
| UGAGUGGGUGGU | 43.8 |
| UAGGUUGGGGGU | 46.4 |
